Compounds with a hit are over-represented: about 0.85% of the library has one in this group of screens.
GLS inh: qHTS for Inhibitors of Glutaminase (GLS); Potency, µM (doses to about 45.5 µM), for inactives: top-dose activity change, negative = inhibition, hits mostly inhibitors; GLS enzymatic activity, qHTS titration; Glutaminase kidney isoform, mitochondrial (Homo sapiens), O94925; 410,000 compounds, 0.21% hits
Target sequence (O94925 whole entry, looked up, canonical isoform): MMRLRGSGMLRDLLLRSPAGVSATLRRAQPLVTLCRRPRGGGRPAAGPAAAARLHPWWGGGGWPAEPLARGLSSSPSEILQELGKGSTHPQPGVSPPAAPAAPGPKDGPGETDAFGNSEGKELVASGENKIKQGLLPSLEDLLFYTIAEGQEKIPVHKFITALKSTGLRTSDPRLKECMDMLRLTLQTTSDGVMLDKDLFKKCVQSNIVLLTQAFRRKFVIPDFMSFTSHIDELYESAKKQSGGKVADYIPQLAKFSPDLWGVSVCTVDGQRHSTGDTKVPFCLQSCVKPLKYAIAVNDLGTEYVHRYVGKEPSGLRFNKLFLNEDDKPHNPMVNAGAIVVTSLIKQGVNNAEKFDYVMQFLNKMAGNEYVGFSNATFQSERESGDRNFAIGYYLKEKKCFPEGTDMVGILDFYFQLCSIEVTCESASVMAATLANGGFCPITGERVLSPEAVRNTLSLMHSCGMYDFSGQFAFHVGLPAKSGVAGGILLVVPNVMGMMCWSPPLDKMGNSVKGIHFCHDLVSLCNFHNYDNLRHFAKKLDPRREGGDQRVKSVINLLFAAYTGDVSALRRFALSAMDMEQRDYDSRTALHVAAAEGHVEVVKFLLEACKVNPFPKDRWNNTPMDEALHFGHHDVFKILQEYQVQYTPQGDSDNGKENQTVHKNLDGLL
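Glutamate formation by hKGA was monitored fluorometrically using coupled glutamate oxidase, HRP and Amplex Red. Substrate was added as 1 mM L-glutamine solution; incubation was 30 min at RT after an initial read.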
BLM helicase inh: qHTS Assay for Inhibitors of Bloom's syndrome helicase (BLM); recombinant BLM DNA unwinding, fluorescence dequenching; Potency, µM (series often up to 56.1 µM), for inactives: at the highest dose activity change, negative = inhibition, actives largely listed as inhibitors; 350,000 compounds, 0.2% hits;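 further: plate controls were vehicle for no effect and no enzyme for full effect; nearly all actives have a fitted effect of over 35% in size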
Tb PGK inh: qHTS Assay to Find Inhibitors of Phosphoglycerate Kinase. Phosphoglycerate kinase, glycosomal (Trypanosoma brucei brucei), P07378. PGK/GAPDH coupled, Kinase-Glo luminescence, 60 min. Potency, µM (highest dose often 57.5 µM), for the others: top-dose activity change, negative = inhibition, hits mostly inhibitors. 380,000 compounds, 0.043% hits. AID 602233, 2012; further: nearly all actives have a fitted effect of over 60% in size
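Luminescent ATP detection (Kinase-Glo Plus) follows a 60-minute room-temperature incubation, with wells lacking PGK as controls. Buffer: 100 mM TEA (pH 7.6), 5 mM MgCl2, 0.01% Tween-20. Coupling enzyme GAPDH (100 nM final) supplies unstable 1,3-BPG in-well.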
APE1 inh: qHTS Assay for Inhibitors of the Human Apurinic/apyrimidinic Endonuclease 1 (APE1) | DNA repair nuclease/redox regulator APEX1 (Homo sapiens), P27695 | recombinant APE1, TAMRA/BHQ-2 abasic DNA cleavage fluorescence | Potency, µM (doses to about 65.8 µM), inactives show at the top dose activity change, negative = inhibition, most hits filed as inhibitors | 350,000 compounds, 0.35% hits | AID 2517, 2012;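 further: plate controls were vehicle for no effect and reference inhibitor for full effect; nearly all actives have a fitted effect of over 55% in size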
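APE1 at 0.75 nM final was preincubated with compound 15 min at room temperature, then 50 nM double-stranded THF abasic-site substrate (5'-TAMRA/3'-BHQ-2) was added. Fluorescence (ex 525/em 598 nm) was read kinetically; third-minus-first read gave activity.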
TDP1 block: qHTS Assay for Inhibitors of Tyrosyl-DNA Phosphodiesterase (TDP1); AID 485290, 2010; Potency, µM (titrated, usually from 130 µM), for the others: at the top dose activity change, negative = inhibition, hits mostly inhibitors; 350,000 compounds, 0.28% hits; recombinant TDP1, AlphaScreen DNA substrate cleavage; Tyrosyl-DNA phosphodiesterase 1 (Homo sapiens), Q9NUW8; further: nearly all actives have a fitted effect of over 40% in size
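E. coli-derived human Tdp1, 1 nM final. Cpd preinc 15 min RT; substrate 15 nM final, 5 min RT; AS bead mix 10 ug/ml final, 10 min RT. Signal loss = tyrosine-FITC cleavage. No-enzyme wells = max signal.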
RECQ1 inh-1: qHTS Assay for Inhibitors of RecQ-Like Dna Helicase 1 (RECQ1) | Potency, µM (titrated, usually from 57.3 µM), for the others: top-dose activity, negative = inhibition, most hits filed as inhibitors | AID 2549, 2010 | ATP-dependent DNA helicase Q1 (Homo sapiens), P46063 | RECQ1 DNA unwinding, red fluorescence kinetic read | 240,000 compounds, 0.54% hits;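 further: plate controls were vehicle for no effect and no enzyme for full effect; nearly all actives have a fitted effect of over 30% in size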
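RECQ1T1 50 nM; forked duplex (20 bp + 30-nt ss tails) 200 nM, ATP 2 mM final; pH 8.0, 2 mM MgCl2, 2.5 ug/ml poly(dI-dC); 15 min compound preincubation; discontinuous kinetic read over 2 h at RT.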
RECQ1 conf: Confirmation qHTS Assay for Inhibitors of RecQ-Like Dna Helicase 1 (RECQ1); RECQ1 helicase DNA unwinding, fluorescence; 610 compounds, 28% hits; shares compounds with RECQ1 inh-1; Potency, µM (series often up to 229 µM), for inactives: at the highest dose activity change, negative = inhibition, most hits filed as inhibitors; further: nearly all actives have a fitted effect of over 45% in size
RECQ1 ADP FP: Counterscreen for RECQ1 Inhibitors: ADP Fluorescence Polarization Displacement Assay | shares compounds with RECQ1 inh-1 | Potency, µM (titrated, usually from 228 µM), for inactives: top-dose activity change, negative = inhibition, hits mostly inhibitors | ADP fluorescence polarization displacement counterscreen | 530 compounds, 27% hits; further: nearly all actives have a fitted effect of over 45% in size
RECQ1 inh-2: Confirmation qHTS Assay for Inhibitors of RecQ-Like Dna Helicase 1 (RECQ1) - Round 2 Cherry Picks. shares compounds with RECQ1 inh-1. recombinant RECQ1 DNA unwinding, red fluorescence. Potency, µM (titrated, usually from 119 µM), without a hit: at the highest dose activity, negative = inhibition, actives largely listed as inhibitors. 1,100 compounds, 15% hits; further: nearly all actives have a fitted effect of over 50% in size
* hit, by the source's call; i = inactive; u = inconclusive; x = not tested or not shown; [ ] = another dose, or the depositor's remark. The call rests on the fitted dose curve; in most records, active means well fitted curve in the direction sought with a large enough effect; inconclusive means small, poorly fitted or top-dose-only effect, or another doubt; inactive means no such curve, though single readings can be large; an effect the other way counts as inactive or inconclusive. Unless noted, on the % scale 0 is the no-effect control and ±100 the full control effect; potency means the concentration at half of the fitted maximal effect.

SMILES	GLS inh	BLM helicase inh	Tb PGK inh	APE1 inh	TDP1 block	RECQ1 inh-1	RECQ1 conf	RECQ1 inh-2	others
Cc1ccc(Sc2ccc(/C=C3/C(=O)NN(c4ccccc4)C3=O)o2)cc1	-20%	-8%	-9%	2%	8%	-22%	x	x
OC[C@H]1NC[C@@H](O)[C@@H](O)[C@@H]1O	x	5%	x	-2%	8%	i	x	x
CC(C)(C)NS(=O)(=O)c1ccc2nc(NC(=O)c3ccc(N4C(=O)CCC4=O)cc3)sc2c1	-5%	-9%	4%	-1%	3%	i	14%	x	RECQ1 ADP FP=-6%
Cc1ccc(C(=O)Nc2nnc(CC(=O)N/N=C/c3ccncc3)s2)cc1	-11%	-6%	x	-6%	1%	-1%	x	x
O=C(CCc1nc2ccccc2s1)NC1CCOC1=O (configuration not stated)	15%	2%	i	-16%	-4%	u	x	u
CCOc1c(OC(C)=O)ccc(/C=C/c2ccc3cccc(OC(C)=O)c3n2)c1[N+](=O)[O-]	5%	-14%	8%	-5%	12%	32µM*	x	-11%
COc1ccc2cc(C(=O)Nc3ccc(S(N)(=O)=O)cc3)sc(=O)c2c1OC	3%	-9%	-16%	u	3%	-16%	x	x
Cn1cc(-c2ccccc2C(N)=O)c(=O)c2cc(Cl)ccc21	-14%	5%	-10%	-2%	3%	i	x	x
O=S(=O)(c1ccc2ccccc2c1)N1CCCCCC1	-1%	-5%	9%	8%	3%	-2%	x	x
CC(C)Cn1c(N)c(C(=O)CSc2nc3ncc(Cl)cc3[nH]2)c(=O)n(C)c1=O	-12%	x	-6%	-6%	-14%[0.505 µM]	x	x	x
COc1ccccc1CN1C(=O)c2cccc3cccc(c23)C1=O	7.9µM*	-1%	-2%	2%	1%	25µM*	x	4%
O=C(C=Cc1cccc(O)c1)c1ccccc1O	23%	x	i	x	x	x	x	x
Fc1ccccc1-c1ccc(-c2nc3ccc(Cl)cn3c2Nc2ccc(Cl)cc2)o1	x	x	x	x	7%	x	x	x
Cc1nnc2ccc(-c3cccc(NC(=O)Cc4cccs4)c3)nn12	0%	-13%	i	3%	-2%	u	x	-25%
Nc1ccccc1S(=O)(=O)Nc1cccc2cccnc12	x	-9%	x	u	21%	-3%	x	x
O=C(O)CCCCn1c(SCc2ccccc2Cl)nc2ccsc2c1=O	34%	-1%	-2%	13%	6%	-9%	10%	x	RECQ1 ADP FP=3%
COc1ccc(CCC(=O)N2CCN(S(=O)(=O)c3ccc(C)cc3)CC2)cc1	-9%	x	-1%	-3%	1%	x	x	x
Fc1cccc2sc(Nc3nc4cc5c(cc4s3)OCO5)nc12	-1%	2%	-7%	27%	8%	-6%	x	x
O=C(COc1cccnc1[N+](=O)[O-])c1ccc(Cl)s1	59%	-24%	i	u	1%	u	x	u
Cc1ccc(S(=O)(=O)CCC(=O)OCC(=O)NCc2ccc(F)cc2)cc1	-7%	x	-8%	x	x	x	x	x
Nc1c(S(=O)(=O)O)cc(Nc2ccc(Cl)cc2)c2c1C(=O)c1ccccc1C2=O	x	u	x	u	29%	32µM*	x	50µM*
CN(C)c1ccc(-c2cc[nH]c(=O)c2N)cc1	x	x	x	x	9%	x	x	x
O=C1C(Cl)=C(N2CCC(C(=O)O)CC2)C(=O)c2ccccc21	2%	-30%	-14%	u	-5%	22µM*	x	35µM*
Cc1cccc(C)c1-n1c(SCC(=O)Nc2ccc(C(=O)O)cc2)nnc1-c1ccc([S+](=O)([O-])N2CCCC2)cc1	x	x	x	24%	x	x	x	x
C[n+]1cccc2c(Br)ccc([O-])c21	-16%	20µM*	5%	-11%	-5%	32µM*	x	-12%
COc1cc(/C=N/N=C2/NC(=O)C(CC(=O)O)S2)ccc1OCc1ccc(Cl)cc1 (configuration not stated)	18%	4%	-5%	-4%	5%	-5%	x	x
O=C(CSc1ccc2nnc(-c3ccccc3)n2n1)NCc1ccco1	-5%	-5%	-4%	u	u	-4%	x	x

Source: PubChem BioAssay (National Center for Advancing Translational Sciences (NCATS))
